This is an account of results in PubChem BioAssay (EPA / NIEHS).

What all share (settings): mRNA level, 48 h; actives raise or lower the signal
Read-out in assay [1]: Bcl-2 (BID) gene, BID (gene 637)
Description: LTEA_HepaRG_BID: Life Technologies and Expression Analysis (LTEA) Assay for Bcl-2 (BID) gene using HepaRG (AID 2283476). In short, it runs like this: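 Duplicate 48 h treatments of HepaRG cells in serum-free induction medium spanned 100 uM downward in half-log steps, 0.5% DMSO. Transcript change quantified by qRT-PCR against three housekeeping genes, fitted up or down versus DMSO.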

Read-out in assay [2]: Caspase-3 (Homo sapiens) (UniProt P42574)
Description: LTEA_HepaRG_CASP3: Life Technologies and Expression Analysis (LTEA) Assay for cysteine-aspartic acid protease (CASP3) using HepaRG (AID 2283477). In short, it runs like this: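 Expression of CASP3 was quantified by TaqMan qRT-PCR against three housekeeping genes (ACTB, GAPDH, POLR2A), bidirectionally versus 0.5% DMSO. HepaRG cultures received compounds in duplicate, top 100 uM with half-log steps, for 48 h in serum-free induction medium.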

Read-out in assay [3]: Cytochrome P450 (CYP24A1), CYP24A1 (gene 1591)
Description: LTEA_HepaRG_CYP24A1: Life Technologies and Expression Analysis (LTEA) Assay for Cytochrome P450 (CYP24A1) using HepaRG (AID 2283478). In short, it runs like this:
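mRNA of CYP24A1 quantified by TaqMan qRT-PCR (ACTB/GAPDH/POLR2A normalization) after 48 h chemical exposure of HepaRG cells, top concentration 100 uM, half-log steps, 0.5% DMSO vehicle, duplicates. Curves fitted bidirectionally against DMSO baseline.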

Read-out in assay [4]: Cytochrome P450 (CYP1A2), CYP1A2 (gene 1544)
Nature of the assay: LTEA_HepaRG_CYP1A2: Life Technologies and Expression Analysis (LTEA) Assay for Cytochrome P450 (CYP1A2) using HepaRG (AID 2283479). In short, it runs like this:
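CYP1A2 transcript measured by TaqMan qRT-PCR against three housekeeping genes after 48-hour chemical exposure of HepaRG cells. Eight-point half-log series topping at 100 uM in 0.5% DMSO, duplicates; gain or loss fitted relative to vehicle.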

Read-out in assay [5]: cysteine-aspartic acid protease (CASP8), CASP8 (gene 841)
Nature of the assay: LTEA_HepaRG_CASP8: Life Technologies and Expression Analysis (LTEA) Assay for cysteine-aspartic acid protease (CASP8) using HepaRG (AID 2283480). In short, it runs like this: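 CASP8 transcript measured by TaqMan qRT-PCR with ACTB/GAPDH/POLR2A normalization, after 48 h chemical exposure of HepaRG cells in serum-free induction medium. Eight concentrations, top 100 uM, half-log steps, 0.5% DMSO vehicle; fits in both directions versus DMSO.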

Read-out in assay [6]: Cytochrome P450 (CYP2B6), CYP2B6 (gene 1555)
Description: LTEA_HepaRG_CYP2B6: Life Technologies and Expression Analysis (LTEA) Assay for Cytochrome P450 (CYP2B6) using HepaRG (AID 2283481). In short, it runs like this: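 CYP2B6 transcript level quantified by qRT-PCR against three housekeeping genes, fitted bidirectionally relative to DMSO. HepaRG cultures received chemicals for 48 h, 8-point half-log series from 100 uM in 0.5% DMSO, duplicate wells, serum-free induction medium.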

Read-out in assay [7]: Cytochrome P450 2C19 (Homo sapiens) (UniProt P33261)
Nature of the assay: LTEA_HepaRG_CYP2C19: Life Technologies and Expression Analysis (LTEA) Assay for CYP2C19 using HepaRG (AID 2283482). In short, it runs like this: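 CYP2C19 transcript levels by qRT-PCR, normalized to three housekeeping genes, in HepaRG cells after 48 h chemical exposure. Eight-point half-log series topping at 100 uM, 0.5% DMSO vehicle. Increases and decreases both fitted against DMSO.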

Read-out in assay [8]: CYP2C8 (gene 1558)
Nature of the assay: LTEA_HepaRG_CYP2C8: Life Technologies and Expression Analysis (LTEA) Assay for CYP2C8 using HepaRG (AID 2283483). In short, it runs like this: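 CYP2C8 expression measured by TaqMan qRT-PCR and normalized to three housekeeping genes. HepaRG cultures were treated for 48 h with an eight-point half-log series topping at 100 uM, vehicle 0.5% DMSO, duplicates; fitted both directions against DMSO.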

Read-out in assay [9]: CYP2C9 (gene 1559)
Nature of the assay: LTEA_HepaRG_CYP2C9: Life Technologies and Expression Analysis (LTEA) Assay for CYP2C9 using HepaRG (AID 2283484). In short, it runs like this: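 CYP2C9 transcript level, quantified by TaqMan qRT-PCR against three housekeeping genes, was fitted bidirectionally relative to 0.5% DMSO. HepaRG cultures were treated 48 h, in duplicate, at eight half-log concentrations topping at 100 uM.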

Read-out in assay [10]: CYP2E1 (gene 1571)
Nature of the assay: LTEA_HepaRG_CYP2E1: Life Technologies and Expression Analysis (LTEA) Assay for CYP2E1 using HepaRG (AID 2283485). In short, it runs like this: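 CYP2E1 transcript measured by Fluidigm qRT-PCR against three housekeeping genes in human HepaRG cells treated 48 h (top 100 uM, half-log steps, 0.5% DMSO vehicle). Gain or loss fitted relative to DMSO baseline.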

Read-out in assay [11]: CYP4A11 (gene 1579)
Description: LTEA_HepaRG_CYP4A11: Life Technologies and Expression Analysis (LTEA) Assay for CYP4A11 using HepaRG (AID 2283486). In short, it runs like this: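 Readout is CYP4A11 transcript level by qRT-PCR, normalized to three housekeeping genes and fitted bidirectionally against 0.5% DMSO. Human HepaRG cells were treated 48 h, in duplicate, with an 8-point half-log series topping at 100 uM.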

Read-out in assay [12]: DNA damage-inducible transcript 3 (DDIT3), DDIT3 (gene 1649)
Description: LTEA_HepaRG_DDIT3: Life Technologies and Expression Analysis (LTEA) Assay for DNA damage-inducible transcript 3 (DDIT3) using HepaRG (AID 2283488). In short, it runs like this:
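DDIT3 transcript was quantified by qRT-PCR with ACTB/GAPDH/POLR2A normalization after 48 h chemical treatment of differentiated HepaRG cells in 0.5% DMSO. Dosing was eight-point, half-log, top 100 uM, duplicate wells. Curves fitted bidirectionally versus DMSO.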

Read-out in assay [13]: Pro-epidermal growth factor (Homo sapiens) (UniProt P01133)
Description: LTEA_HepaRG_EGF: Life Technologies and Expression Analysis (LTEA) Assay for Epidermal growth factor (EGF) using HepaRG (AID 2283489). In short, it runs like this:
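EGF transcript measured by Fluidigm TaqMan qRT-PCR with three housekeeping genes for normalization, 48 h after dosing HepaRG cultures in duplicate (top 100 uM, half-log steps, 0.5% DMSO vehicle). Gain or loss relative to DMSO fitted.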

Read-out in assay [14]: Early growth response protein 1 (EGR1) transcription factor, EGR1 (gene 1958)
Description: LTEA_HepaRG_EGR1: Life Technologies and Expression Analysis (LTEA) Assay for Early growth response protein 1 (EGR1) transcription factor using HepaRG (AID 2283490). In short, it runs like this:
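EGR1 transcript levels quantified by qRT-PCR (Fluidigm arrays) against three housekeeping genes after 48 h chemical exposure of HepaRG cells. Eight-point half-log series topping at 100 uM, 0.5% DMSO vehicle, analyzed for gain or loss.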

Read-out in assay [15]: Ezrin (EZR), EZR (gene 7430)
Description: LTEA_HepaRG_EZR: Life Technologies and Expression Analysis (LTEA) Assay for Ezrin (EZR) using HepaRG (AID 2283491). In short, it runs like this:
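Read-out is EZR transcript level by qRT-PCR, normalized to three housekeeping genes and fitted bidirectionally against the DMSO control. Human HepaRG cells received test chemicals for 48 h at eight half-log concentrations up to 100 uM in 0.5% DMSO.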

Read-out in assay [16]: CYP3A5 (gene 1577)
Description: LTEA_HepaRG_CYP3A5: Life Technologies and Expression Analysis (LTEA) Assay for CYP3A5 using HepaRG (AID 2283493). In short, it runs like this: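 mRNA levels were quantified by qRT-PCR on Fluidigm arrays and normalized to three housekeeping genes. Differentiated HepaRG cells received 48 h exposure (top 100 uM, half-log steps, 0.5% DMSO vehicle, duplicate); bidirectional fitting versus DMSO.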

Read-out in assay [17]: Fatty Acid-Binding Protein 1 (FABP1), FABP1 (gene 2168)
Description: LTEA_HepaRG_FABP1: Life Technologies and Expression Analysis (LTEA) Assay for Fatty Acid-Binding Protein 1 (FABP1) using HepaRG (AID 2283494). In short, it runs like this:
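FABP1 expression by TaqMan qRT-PCR, normalised to three housekeeping genes, in HepaRG cells after 48 h chemical treatment. Eight-point half-log series topping at 100 uM in 0.5% DMSO, duplicates; gain or loss fitted relative to vehicle.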

Read-out in assay [18]: Cytochrome P450 4A22 (Homo sapiens) (UniProt Q5TCH4)
Nature of the assay: LTEA_HepaRG_CYP4A22: Life Technologies and Expression Analysis (LTEA) Assay for Cytochrome P450 4A22 (CYP4A22) using HepaRG (AID 2283495). In short, it runs like this: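 Gene expression measured by qRT-PCR against three housekeeping genes (ACTB, GAPDH, POLR2A), with gain or loss fitted relative to 0.5% DMSO vehicle. HepaRG cultures received 48 h chemical treatment, top concentration 100 uM, half-log steps, duplicate wells.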

Read-out in assay [19]: Cytochrome P450 3A7 (Homo sapiens) (UniProt P24462)
Nature of the assay: LTEA_HepaRG_CYP3A7: Life Technologies and Expression Analysis (LTEA) Assay for CYP3A7 using HepaRG (AID 2283492). In short, it runs like this:
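CYP3A7 transcript measured by qRT-PCR (ACTB, GAPDH, POLR2A normalization) after 48 h chemical exposure of HepaRG cells in duplicate. Eight half-log concentrations, maximum 100 uM, 0.5% DMSO vehicle; bidirectional curve fitting against DMSO baseline.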

Read-out in assay [20]: Cytochrome P450 3A4 (Homo sapiens) (UniProt P08684)
Description: LTEA_HepaRG_CYP3A4: Life Technologies and Expression Analysis (LTEA) Assay for CYP3A4 using HepaRG (AID 2283487). In short, it runs like this:
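HepaRG, 48 h exposure, 8-pt CRC from 100 uM (half-log), 0.5% DMSO, duplicates; serum-free induction medium. Readout: CYP3A4 mRNA, qRT-PCR, ACTB/GAPDH/POLR2A normalization. Bidirectional fit vs DMSO.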

Activity calls are given as the source filed them. How the source made its calls: active means hit-call score of the fitted dose curve at least 0.9, where 1 is the maximum; inactive means score below 0.9.

Chain of Cytochrome P450 2C19 (Homo sapiens) (P33261 whole entry, looked up): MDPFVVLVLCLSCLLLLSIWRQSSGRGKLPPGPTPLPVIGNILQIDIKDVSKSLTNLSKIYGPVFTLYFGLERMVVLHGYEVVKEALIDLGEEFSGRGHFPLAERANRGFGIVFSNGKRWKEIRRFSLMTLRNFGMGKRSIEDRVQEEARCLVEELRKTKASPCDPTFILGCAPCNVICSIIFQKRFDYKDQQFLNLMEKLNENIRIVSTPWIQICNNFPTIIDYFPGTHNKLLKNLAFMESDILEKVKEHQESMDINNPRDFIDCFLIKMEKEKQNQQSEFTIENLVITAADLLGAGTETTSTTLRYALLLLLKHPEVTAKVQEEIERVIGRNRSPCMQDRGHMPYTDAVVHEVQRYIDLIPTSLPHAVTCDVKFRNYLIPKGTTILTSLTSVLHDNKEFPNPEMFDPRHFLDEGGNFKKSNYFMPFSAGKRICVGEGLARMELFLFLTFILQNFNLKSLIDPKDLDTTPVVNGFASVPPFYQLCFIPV
Chain of Caspase-3 (Homo sapiens) (P42574 whole entry, looked up): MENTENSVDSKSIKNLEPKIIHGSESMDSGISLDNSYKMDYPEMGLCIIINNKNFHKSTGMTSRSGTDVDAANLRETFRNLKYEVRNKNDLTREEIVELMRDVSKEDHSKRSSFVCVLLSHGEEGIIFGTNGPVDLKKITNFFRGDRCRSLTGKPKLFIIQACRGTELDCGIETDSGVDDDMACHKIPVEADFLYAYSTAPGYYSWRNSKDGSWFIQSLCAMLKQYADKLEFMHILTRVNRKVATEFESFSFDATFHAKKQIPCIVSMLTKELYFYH
Chain of Cytochrome P450 3A7 (Homo sapiens) (P24462 whole entry, looked up): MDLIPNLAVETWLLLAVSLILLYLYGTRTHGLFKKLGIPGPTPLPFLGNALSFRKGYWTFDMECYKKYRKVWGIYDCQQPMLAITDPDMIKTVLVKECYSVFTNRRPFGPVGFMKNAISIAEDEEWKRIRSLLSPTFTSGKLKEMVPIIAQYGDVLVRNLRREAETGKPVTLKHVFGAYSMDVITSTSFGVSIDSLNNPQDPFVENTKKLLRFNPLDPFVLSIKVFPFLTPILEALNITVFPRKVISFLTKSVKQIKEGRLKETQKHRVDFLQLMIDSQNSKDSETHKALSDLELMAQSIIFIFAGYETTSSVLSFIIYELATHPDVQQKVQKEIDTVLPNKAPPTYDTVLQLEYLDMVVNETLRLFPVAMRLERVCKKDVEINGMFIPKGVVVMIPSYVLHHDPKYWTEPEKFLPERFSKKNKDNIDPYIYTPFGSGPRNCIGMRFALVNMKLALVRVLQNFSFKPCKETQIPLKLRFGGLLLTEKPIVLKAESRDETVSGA
Chain of Cytochrome P450 3A4 (Homo sapiens) (P08684 whole entry, looked up): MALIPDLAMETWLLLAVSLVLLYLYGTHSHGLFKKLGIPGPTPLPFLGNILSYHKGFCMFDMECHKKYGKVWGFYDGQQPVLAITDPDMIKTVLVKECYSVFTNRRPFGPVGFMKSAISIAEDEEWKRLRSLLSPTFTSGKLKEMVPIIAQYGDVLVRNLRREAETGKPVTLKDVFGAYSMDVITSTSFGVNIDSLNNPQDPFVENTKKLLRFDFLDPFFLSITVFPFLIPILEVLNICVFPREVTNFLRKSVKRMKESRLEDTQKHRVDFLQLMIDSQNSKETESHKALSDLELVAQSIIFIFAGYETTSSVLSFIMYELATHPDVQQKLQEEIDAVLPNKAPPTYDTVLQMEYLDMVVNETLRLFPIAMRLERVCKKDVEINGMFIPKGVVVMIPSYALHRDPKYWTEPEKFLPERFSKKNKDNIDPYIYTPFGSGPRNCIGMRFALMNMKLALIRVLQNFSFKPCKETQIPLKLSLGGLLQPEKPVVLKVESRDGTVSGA

For `Cc1[nH]cnc1C[C@H]1CCc2c(C)c3ccccc3n2C1=O`, the call in assay [1], in assay [2], in assay [3], in [13] and in [16] was inactive. The AC50 in [4] was 5.56 µM (active); in assay [5], 66.7 µM (active); in assay [6], 29 µM (active); in assay [7] it was 30.6 µM (active); in assay [8], 22.9 µM (active); in [9], 28.7 µM (active). For the same compound, the AC50 is 17.6 µM (active) in [10]; 13.2 µM (active) in assay [11]; 27.4 µM (active) in assay [12]; 70.2 µM (active) in assay [14]; 11.8 µM (active) in [15]; 17.1 µM (active) in assay [17]. Also, in assay [18], the AC50 is 18.9 µM (active).
Turning to `O=C(O)c1cc(N=Nc2ccc(S(=O)(=O)Nc3ccccn3)cc2)ccc1O`, the compound was classed as inactive in assay [1], in [2], in assay [3], in [5], in [6] and in assay [7]. Also, the result in assay [8], in assay [9], in assay [10], in [11], in assay [12] and in assay [13] was inactive. Besides, the result in [14], in [15], in assay [19], in assay [16], in assay [17] and in assay [18] was inactive. In addition, the AC50 in [4] was 75.7 µM (active).
Consider `CCCCC(CC)COC(=O)c1ccc(C(=O)OCC(CC)CCCC)cc1` (stereo not drawn), for which the compound was classed as inactive in assay [1], in assay [2], in assay [3], in assay [4], in assay [5] and in assay [6]. Moreover, the result in [7], in [8], in assay [10], in assay [11], in assay [20] and in assay [12] was inactive. For the same compound, the outcome in assay [13], in assay [14], in [15], in assay [19], in assay [16] and in assay [17] was inactive. The compound was called inactive in assay [18].
As to `Cc1ccc(O)cc1`, the outcome in [1], in assay [2], in [5], in assay [12], in [13] and in assay [14] was inactive. For the same compound, the compound was classed as inactive in [15] and in assay [17].
For `COC(=O)c1ccccc1O`, the call in [1], in [2], in assay [3], in [4], in assay [5] and in [6] was inactive. Besides, the compound was called inactive in [7], in assay [8], in assay [9], in assay [10], in assay [11] and in assay [20]. Moreover, the compound was called inactive in assay [13], in assay [14], in [15], in assay [19], in assay [16] and in [17]. Besides, in assay [18], the outcome was inactive.
